The source of these data is publication PMC4336329 (PLoS ONE, 2015).

The structures appear in SMILES notation. The campaign covered roughly 310,000 compounds. About 14,000 (4.5%) showed an effect of 50% or more. The effect is printed as a negative number. The list comes from a sample in which strong results are over-represented; it also holds similar structures and randomly drawn compounds.
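Note: peak tail current of the secondary pulse compared with the same well before compound.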

The target of this test is human ether-à-go-go-related gene (hERG) potassium channel (human, UniProt Q12809). Nature of the test: primary screen, population patch clamp on CHO cells stably expressing hERG; higher = less effect of the substance.
human ether-à-go-go-related gene (hERG) potassium channel, sequence (Q12809 whole entry, looked up): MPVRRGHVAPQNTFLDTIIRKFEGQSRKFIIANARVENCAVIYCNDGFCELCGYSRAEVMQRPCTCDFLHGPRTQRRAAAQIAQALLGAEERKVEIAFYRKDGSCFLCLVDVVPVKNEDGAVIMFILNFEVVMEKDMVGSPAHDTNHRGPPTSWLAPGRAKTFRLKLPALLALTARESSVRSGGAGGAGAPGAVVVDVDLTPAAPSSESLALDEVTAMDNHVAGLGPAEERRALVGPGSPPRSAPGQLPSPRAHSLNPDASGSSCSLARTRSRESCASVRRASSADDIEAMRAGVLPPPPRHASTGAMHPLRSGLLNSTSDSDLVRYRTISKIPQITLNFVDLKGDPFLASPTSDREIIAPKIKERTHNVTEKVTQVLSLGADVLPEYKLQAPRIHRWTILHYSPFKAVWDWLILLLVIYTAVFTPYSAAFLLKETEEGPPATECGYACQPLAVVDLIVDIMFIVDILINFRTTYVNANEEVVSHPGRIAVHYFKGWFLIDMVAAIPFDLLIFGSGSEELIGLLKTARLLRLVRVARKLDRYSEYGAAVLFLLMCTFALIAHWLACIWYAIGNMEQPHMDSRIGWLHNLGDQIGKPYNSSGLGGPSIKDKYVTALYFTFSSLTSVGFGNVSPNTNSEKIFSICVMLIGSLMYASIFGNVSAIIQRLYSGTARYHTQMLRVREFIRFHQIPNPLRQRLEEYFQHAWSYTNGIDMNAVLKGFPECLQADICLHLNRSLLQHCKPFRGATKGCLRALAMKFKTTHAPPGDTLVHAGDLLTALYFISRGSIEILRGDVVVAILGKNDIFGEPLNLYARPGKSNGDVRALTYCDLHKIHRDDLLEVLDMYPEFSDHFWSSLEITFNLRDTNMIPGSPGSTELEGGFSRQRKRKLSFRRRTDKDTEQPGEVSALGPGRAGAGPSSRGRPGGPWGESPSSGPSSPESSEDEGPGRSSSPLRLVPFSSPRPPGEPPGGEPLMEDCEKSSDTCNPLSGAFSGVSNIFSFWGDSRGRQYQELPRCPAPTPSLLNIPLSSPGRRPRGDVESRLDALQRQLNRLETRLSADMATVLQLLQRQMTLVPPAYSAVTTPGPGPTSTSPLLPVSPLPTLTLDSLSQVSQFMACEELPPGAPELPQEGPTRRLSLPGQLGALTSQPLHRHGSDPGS
Turning to `COCCn1c(C)cc(/C=N/NC(=O)c2cc3ccccc3cc2O)c1C`, the “hERG current change (%, negative = inhibition) at 10uM” value was 10.3%.

As for `COc1ccc(C(=O)N/N=C/c2sc(=O)n(Cc3cccc(C(=O)O)c3)c2Cl)cc1`, the “hERG current change (%, negative = inhibition) at 10uM” value is recorded as -1.9%.

`O=C1c2ccccc2C(=O)N1Cc1ccccc1F`: the “hERG current change (%, negative = inhibition) at 10uM” value was 13%.

Take `CCOc1ccc(NC(=O)CCN2C(=O)CSc3ccccc32)cc1`: the “hERG current change (%, negative = inhibition) at 10uM” value was -25.3%.

`CCc1cc2c(s1)N(CC(=O)OC)C(=O)CN=C2c1ccccc1OC`: the “hERG current change (%, negative = inhibition) at 10uM” value is 10.7%.

Turning to `COc1ccccc1/C=C1\SC(=S)N(NS(=O)(=O)c2ccccc2)C1=O`, the “hERG current change (%, negative = inhibition) at 10uM” value is listed as 8.33%.

In the case of `COc1cccc(-c2cc(C(=O)N3CCN(C(=O)c4ccco4)CC3)on2)c1`, the “hERG current change (%, negative = inhibition) at 10uM” value is -13.9%.

Take `CN1CCc2c(sc(NC(=O)CS(=O)(=O)c3ccccc3)c2C(N)=O)C1.Cl`: the “hERG current change (%, negative = inhibition) at 10uM” value is -23.4%.

In the case of `O=S(=O)(NCc1cccnc1)c1ccc2c(c1)OCCO2`, the “hERG current change (%, negative = inhibition) at 10uM” value is recorded as 0.45%.

On to `OC(CN1CCN(c2ncc(C(F)(F)F)cc2Cl)CC1)c1ccccc1` (stereo not drawn), for which the “hERG current change (%, negative = inhibition) at 10uM” value is -58%.

In the case of `O=C(O)c1cccc(NC(=O)c2cn(-c3ccccc3)nc2-c2ccc([N+](=O)[O-])cc2)c1`, the “hERG current change (%, negative = inhibition) at 10uM” value is given as 19.5%.

`Cc1nc2c(ccc3nc(NC(=O)c4ccc5c(c4)OCCO5)sc32)s1`: the “hERG current change (%, negative = inhibition) at 10uM” value is given as -74.3%.

Regarding `Nc1nonc1C(=Nc1ccc(Br)cc1)NO`, the “hERG current change (%, negative = inhibition) at 10uM” value came out at 8.76%.

For the compound `CN1CCN(CCOc2cccc(Cl)c2)CC1.Cl`, the “hERG current change (%, negative = inhibition) at 10uM” value is listed as 1.19%.

Take `COc1ccc(NC(=O)CSc2ccc3nnc(-c4cccnc4)n3n2)cc1OC`: the “hERG current change (%, negative = inhibition) at 10uM” value is 1.17%.

`Cc1ccc2c(C)nc(N/C(N)=N/S(=O)(=O)c3ccc([N+](=O)[O-])cc3)nc2c1`: the “hERG current change (%, negative = inhibition) at 10uM” value is reported as -13.1%.

For `COc1ccc(C)cc1NC(=O)C(Sc1nncn1C)c1ccccc1` (stereo not drawn), the “hERG current change (%, negative = inhibition) at 10uM” value stood at -3.91%.

For the compound `CCOc1ccc(S(=O)(=O)n2ccc(C)n2)cc1`, the “hERG current change (%, negative = inhibition) at 10uM” value worked out at 10.9%.

In the case of `CN(CC(=O)Nc1ccccc1Cl)C(=O)COC(=O)c1ccc(C(F)(F)F)cc1`, the “hERG current change (%, negative = inhibition) at 10uM” value is -9.53%.

As to `O=C(Nc1cnc2ccccn2c1=O)c1ccc(Cl)cc1`, the “hERG current change (%, negative = inhibition) at 10uM” value is -23%.

Take `C=C1c2cc(CC)ccc2NC(=O)N1c1ccc(C)cc1`: the “hERG current change (%, negative = inhibition) at 10uM” value is 8.71%.

As for `CC1CC(C)CN(CCCNC(=O)Cc2c(C(=O)O)n(C)c3ccccc23)C1` (stereo not drawn), the “hERG current change (%, negative = inhibition) at 10uM” value is listed as -15.9%.

On to `COc1cccc(CN2CCN(Cc3cccn3-c3cccnc3)CC2CCO)c1` (stereo not drawn), for which the “hERG current change (%, negative = inhibition) at 10uM” value is recorded as -71.4%.

As to `COc1ccc(NC2CC(=O)NC2=O)cc1` (stereo not drawn), the “hERG current change (%, negative = inhibition) at 10uM” value amounted to 5.24%.

In the case of `COc1cc2c(cc1OC)CN(C(=O)c1ccc(S(=O)(=O)N3CCCCCC3)cc1)CC2`, the “hERG current change (%, negative = inhibition) at 10uM” value was -27.3%.

Regarding `CCOC(=O)c1c(NC(=O)CSc2nnc(-c3ccccc3C)n2C)sc(C(C)=O)c1C`, the “hERG current change (%, negative = inhibition) at 10uM” value is listed as -63%.

Take `CC(C)(C)c1cc(CP(=O)(c2ccccc2)c2ccccc2)cc(C(C)(C)C)c1O`: the “hERG current change (%, negative = inhibition) at 10uM” value is on record as 14.7%.

In the case of `COC(=O)c1cc(C(=O)OCC(=O)NC2CCCCCCC2)cc([N+](=O)[O-])c1`, the “hERG current change (%, negative = inhibition) at 10uM” value was -7.58%.

On to `CCOC(=O)N1CCC(N2Cc3cccc(C(=O)NC(C)c4ccc5c(c4)OCCO5)c3C2=O)CC1` (stereo not drawn), for which the “hERG current change (%, negative = inhibition) at 10uM” value is recorded as -67.5%.

`Cc1[nH]n(-c2ccc([N+](=O)[O-])cc2)c(=O)c1C=NCCN1CCN(C(=O)c2ccc(F)cc2)CC1`: the “hERG current change (%, negative = inhibition) at 10uM” value is recorded as -73.7%.

Regarding `CCOC(=O)CN1CC23C=CC(O2)C(C(=O)Nc2ccc(C(C)=O)cc2)C3C1=O` (stereo not drawn), the “hERG current change (%, negative = inhibition) at 10uM” value is on record as 4.98%.

On to `CCC(C)NCCCOc1ccc(Cl)cc1C(C)(C)C.O=C(O)C(=O)O` (stereo not drawn), for which the “hERG current change (%, negative = inhibition) at 10uM” value is recorded as -8.48%.

Regarding `COc1cccc(CN2CCN(Cc3ccc(OC)c(OC)c3)CC2CCO)c1` (stereo not drawn), the “hERG current change (%, negative = inhibition) at 10uM” value is given as -27.2%.

On to `COc1ccc(C(=O)c2c3ccc(OC)cc3[n+]([O-])n2CCCC(N)=O)cc1`, for which the “hERG current change (%, negative = inhibition) at 10uM” value is -34.9%.

With `CCc1ccccc1NC(=O)CN1CCN(C(=O)CNC(=O)c2ccc(N3CCCC3=O)cc2)CC1`, the “hERG current change (%, negative = inhibition) at 10uM” value is -3.9%.

As to `O=C(CN1CCN(C(=O)c2ccccc2)CC1)Nc1ccc(Br)cn1`, the “hERG current change (%, negative = inhibition) at 10uM” value is given as -74.4%.

Take `COc1ccc(CCNC(=O)C(=O)Nc2ccc3nc4n(c(=O)c3c2)CCCCC4)cc1OC`: the “hERG current change (%, negative = inhibition) at 10uM” value is on record as -27.3%.

In the case of `Fc1ccc(CNCc2cccc(Br)c2)cc1`, the “hERG current change (%, negative = inhibition) at 10uM” value was 13.9%.

Turning to `CCCCN1C(=O)c2ccc(C(=O)Nc3c(N)n(CCCC)c(=O)n(C)c3=O)cc2C1=O`, the “hERG current change (%, negative = inhibition) at 10uM” value is -51.9%.

For the compound `COc1cc(OC)c(OC)cc1CN1CCN(Cc2ccc(SC)cc2)CC1.O=C(O)C(=O)O`, the “hERG current change (%, negative = inhibition) at 10uM” value is reported as -61.5%.

Consider `O=C(CS(=O)(=O)c1cn(Cc2ccc(F)cc2)c2ccccc12)N1CCCCC1`, for which the “hERG current change (%, negative = inhibition) at 10uM” value amounted to -0.405%.

As for `CCOC(=O)C1CCN(C(=O)c2cc3c(=O)n4ccccc4nc3s2)CC1`, the “hERG current change (%, negative = inhibition) at 10uM” value is listed as -6.6%.

As to `COc1ccc2cc(OCC(=O)NNC(=O)Nc3ccc(C(C)=O)cc3)ccc2c1`, the “hERG current change (%, negative = inhibition) at 10uM” value was found to be 9.54%.

`CC1CCCCN1CCCNC(=O)c1nn(C)c2c1CS(=O)(=O)c1ccccc1-2` (stereo not drawn): the “hERG current change (%, negative = inhibition) at 10uM” value is on record as -8.49%.

Turning to `Cc1ccccc1NC(=S)N(CCN(C)C)C(C)c1ccccn1` (stereo not drawn), the “hERG current change (%, negative = inhibition) at 10uM” value is -8.78%.

In the case of `Cc1ccc(C(=O)N/C(=C\c2ccccc2)C(=O)NCc2ccncc2)cc1`, the “hERG current change (%, negative = inhibition) at 10uM” value is listed as -71.2%.

As for `Clc1ccc(C(c2nnnn2C2CCCC2)N2CCSCC2)cc1` (stereo not drawn), the “hERG current change (%, negative = inhibition) at 10uM” value was -24.4%.

On to `O=C(NCCc1ccccc1)C1CCN(S(=O)(=O)c2ccc(-c3nn[nH]n3)cc2)CC1`, for which the “hERG current change (%, negative = inhibition) at 10uM” value was -18.7%.

With `CCC(NC(=O)Nc1ncccc1C)(C(F)(F)F)C(F)(F)F`, the “hERG current change (%, negative = inhibition) at 10uM” value is -3.33%.

As to `CCN(Cc1ccncc1)Cc1ccc(OC)c(OC)c1.O=C(O)C(=O)O`, the “hERG current change (%, negative = inhibition) at 10uM” value was -6.49%.

Regarding `C/C(Cl)=C\Cn1c(O)c(N=NC(N)=S)c2cc(Br)ccc21`, the “hERG current change (%, negative = inhibition) at 10uM” value is reported as 8.96%.

`CCCSc1nnc2n(C)c(=O)c3c4c(sc3n12)CCC4`: the “hERG current change (%, negative = inhibition) at 10uM” value was -71.5%.

Turning to `O=C(N/N=C/c1ccoc1)c1ccccc1Br`, the “hERG current change (%, negative = inhibition) at 10uM” value is recorded as 16.9%.

Turning to `CCOc1ccc(NC(=O)Cn2sc3nc(C)cc(C)c3c2=O)cc1`, the “hERG current change (%, negative = inhibition) at 10uM” value was 4.94%.
